Measurements: ChEMBL document CHEMBL2218924, “A broad activity screen in support of a chemogenomic map for kinase signalling research and drug discovery” (Biochem J, 2013)

Key:
[1] = target: T1, Serine/threonine-protein kinase TAO3 (Homo sapiens) (UniProt Q9H2K8); conditions: at 1 µM
T1 sequence (whole entry): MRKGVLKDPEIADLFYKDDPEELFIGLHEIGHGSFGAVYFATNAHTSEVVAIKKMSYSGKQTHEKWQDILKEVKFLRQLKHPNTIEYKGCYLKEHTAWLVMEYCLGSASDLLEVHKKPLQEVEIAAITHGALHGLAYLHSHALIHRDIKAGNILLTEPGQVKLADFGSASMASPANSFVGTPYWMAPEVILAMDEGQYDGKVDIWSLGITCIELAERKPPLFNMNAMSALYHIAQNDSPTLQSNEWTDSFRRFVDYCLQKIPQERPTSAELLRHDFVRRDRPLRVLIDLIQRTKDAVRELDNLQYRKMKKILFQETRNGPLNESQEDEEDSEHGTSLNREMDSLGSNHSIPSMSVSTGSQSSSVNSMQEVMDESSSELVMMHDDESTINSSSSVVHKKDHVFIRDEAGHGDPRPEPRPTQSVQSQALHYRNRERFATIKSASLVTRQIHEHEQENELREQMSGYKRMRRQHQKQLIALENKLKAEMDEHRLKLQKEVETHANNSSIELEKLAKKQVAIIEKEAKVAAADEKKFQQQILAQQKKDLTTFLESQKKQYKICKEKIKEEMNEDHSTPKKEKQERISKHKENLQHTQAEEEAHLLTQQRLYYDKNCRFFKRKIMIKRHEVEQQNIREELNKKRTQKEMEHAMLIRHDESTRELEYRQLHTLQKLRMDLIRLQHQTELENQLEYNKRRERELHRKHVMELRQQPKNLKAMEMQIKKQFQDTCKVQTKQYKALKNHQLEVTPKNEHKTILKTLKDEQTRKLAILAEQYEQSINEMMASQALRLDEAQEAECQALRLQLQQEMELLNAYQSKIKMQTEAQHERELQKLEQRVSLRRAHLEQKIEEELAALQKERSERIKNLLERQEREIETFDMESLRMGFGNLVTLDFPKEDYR

[2] = target: T1, Serine/threonine-protein kinase TAO3 (Homo sapiens); conditions: at 10 µM
[3] = target: T2, Serine/threonine-protein kinase TBK1 (Homo sapiens) (UniProt Q9UHD2); conditions: at 1 µM
T2 sequence (whole entry): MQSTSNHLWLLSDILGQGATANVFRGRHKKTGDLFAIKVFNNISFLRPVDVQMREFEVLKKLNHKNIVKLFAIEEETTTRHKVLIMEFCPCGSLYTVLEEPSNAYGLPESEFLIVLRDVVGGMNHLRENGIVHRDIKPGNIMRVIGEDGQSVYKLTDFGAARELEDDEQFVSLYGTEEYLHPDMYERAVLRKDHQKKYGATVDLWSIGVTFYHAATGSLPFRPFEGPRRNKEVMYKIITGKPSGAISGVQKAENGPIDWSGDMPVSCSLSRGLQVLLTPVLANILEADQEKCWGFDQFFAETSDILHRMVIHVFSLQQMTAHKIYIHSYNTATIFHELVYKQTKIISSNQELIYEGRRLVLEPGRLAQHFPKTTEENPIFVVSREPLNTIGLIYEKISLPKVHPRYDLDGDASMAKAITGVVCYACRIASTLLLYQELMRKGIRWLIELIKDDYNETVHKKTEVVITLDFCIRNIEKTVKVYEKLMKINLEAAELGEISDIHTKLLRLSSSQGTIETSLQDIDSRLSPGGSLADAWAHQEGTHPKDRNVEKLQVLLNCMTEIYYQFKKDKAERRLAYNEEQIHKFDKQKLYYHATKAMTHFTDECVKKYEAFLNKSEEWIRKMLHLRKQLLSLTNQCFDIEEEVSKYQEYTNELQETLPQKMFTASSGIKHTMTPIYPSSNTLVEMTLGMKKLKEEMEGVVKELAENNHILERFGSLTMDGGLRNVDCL

[4] = target: T2, Serine/threonine-protein kinase TBK1 (Homo sapiens); conditions: at 10 µM
[5] = target: T3, TGF-beta receptor type-1 (Homo sapiens) (UniProt P36897); conditions: at 1 µM
T3 sequence (whole entry): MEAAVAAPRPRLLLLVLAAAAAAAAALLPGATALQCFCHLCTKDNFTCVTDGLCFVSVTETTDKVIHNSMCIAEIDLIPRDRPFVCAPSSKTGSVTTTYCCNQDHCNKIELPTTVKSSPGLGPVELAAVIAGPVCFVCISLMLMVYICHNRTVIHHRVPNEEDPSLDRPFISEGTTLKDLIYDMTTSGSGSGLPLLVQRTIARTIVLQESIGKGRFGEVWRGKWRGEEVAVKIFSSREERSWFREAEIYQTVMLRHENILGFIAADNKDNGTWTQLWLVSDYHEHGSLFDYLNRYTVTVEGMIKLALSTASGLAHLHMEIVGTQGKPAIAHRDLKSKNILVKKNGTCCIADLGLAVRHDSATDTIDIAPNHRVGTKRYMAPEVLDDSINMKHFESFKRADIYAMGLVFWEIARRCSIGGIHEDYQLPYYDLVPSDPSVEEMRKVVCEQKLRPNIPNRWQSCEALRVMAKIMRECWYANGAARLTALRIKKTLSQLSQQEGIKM

[6] = target: T3, TGF-beta receptor type-1 (Homo sapiens); conditions: at 10 µM
[7] = target: T4, Inhibitor of nuclear factor kappa-B kinase subunit beta (Homo sapiens) (UniProt O14920); conditions: at 10 µM
T4 sequence (whole entry): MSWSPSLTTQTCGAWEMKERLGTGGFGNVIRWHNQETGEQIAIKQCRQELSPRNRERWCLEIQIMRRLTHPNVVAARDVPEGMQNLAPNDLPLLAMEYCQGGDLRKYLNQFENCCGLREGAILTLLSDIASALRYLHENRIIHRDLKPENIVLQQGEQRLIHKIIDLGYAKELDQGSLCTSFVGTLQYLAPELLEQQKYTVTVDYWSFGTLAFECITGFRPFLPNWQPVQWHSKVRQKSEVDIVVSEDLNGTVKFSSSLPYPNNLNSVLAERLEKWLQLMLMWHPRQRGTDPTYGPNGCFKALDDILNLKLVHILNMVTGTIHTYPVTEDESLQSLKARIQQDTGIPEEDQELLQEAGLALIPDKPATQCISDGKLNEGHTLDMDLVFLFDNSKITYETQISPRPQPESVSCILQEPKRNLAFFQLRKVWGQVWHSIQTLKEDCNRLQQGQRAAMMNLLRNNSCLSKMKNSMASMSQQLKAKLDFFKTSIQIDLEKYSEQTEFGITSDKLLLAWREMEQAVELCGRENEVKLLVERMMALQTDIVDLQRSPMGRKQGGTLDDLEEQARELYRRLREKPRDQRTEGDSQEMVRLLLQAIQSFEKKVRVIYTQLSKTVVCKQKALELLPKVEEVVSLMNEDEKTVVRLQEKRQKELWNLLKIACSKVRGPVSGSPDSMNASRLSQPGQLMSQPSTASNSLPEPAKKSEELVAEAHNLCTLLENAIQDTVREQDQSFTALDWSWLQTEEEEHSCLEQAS

[8] = target: T5, Serine/threonine-protein kinase TAO2 (Homo sapiens) (UniProt Q9UL54); conditions: at 1 µM
T5 sequence (whole entry): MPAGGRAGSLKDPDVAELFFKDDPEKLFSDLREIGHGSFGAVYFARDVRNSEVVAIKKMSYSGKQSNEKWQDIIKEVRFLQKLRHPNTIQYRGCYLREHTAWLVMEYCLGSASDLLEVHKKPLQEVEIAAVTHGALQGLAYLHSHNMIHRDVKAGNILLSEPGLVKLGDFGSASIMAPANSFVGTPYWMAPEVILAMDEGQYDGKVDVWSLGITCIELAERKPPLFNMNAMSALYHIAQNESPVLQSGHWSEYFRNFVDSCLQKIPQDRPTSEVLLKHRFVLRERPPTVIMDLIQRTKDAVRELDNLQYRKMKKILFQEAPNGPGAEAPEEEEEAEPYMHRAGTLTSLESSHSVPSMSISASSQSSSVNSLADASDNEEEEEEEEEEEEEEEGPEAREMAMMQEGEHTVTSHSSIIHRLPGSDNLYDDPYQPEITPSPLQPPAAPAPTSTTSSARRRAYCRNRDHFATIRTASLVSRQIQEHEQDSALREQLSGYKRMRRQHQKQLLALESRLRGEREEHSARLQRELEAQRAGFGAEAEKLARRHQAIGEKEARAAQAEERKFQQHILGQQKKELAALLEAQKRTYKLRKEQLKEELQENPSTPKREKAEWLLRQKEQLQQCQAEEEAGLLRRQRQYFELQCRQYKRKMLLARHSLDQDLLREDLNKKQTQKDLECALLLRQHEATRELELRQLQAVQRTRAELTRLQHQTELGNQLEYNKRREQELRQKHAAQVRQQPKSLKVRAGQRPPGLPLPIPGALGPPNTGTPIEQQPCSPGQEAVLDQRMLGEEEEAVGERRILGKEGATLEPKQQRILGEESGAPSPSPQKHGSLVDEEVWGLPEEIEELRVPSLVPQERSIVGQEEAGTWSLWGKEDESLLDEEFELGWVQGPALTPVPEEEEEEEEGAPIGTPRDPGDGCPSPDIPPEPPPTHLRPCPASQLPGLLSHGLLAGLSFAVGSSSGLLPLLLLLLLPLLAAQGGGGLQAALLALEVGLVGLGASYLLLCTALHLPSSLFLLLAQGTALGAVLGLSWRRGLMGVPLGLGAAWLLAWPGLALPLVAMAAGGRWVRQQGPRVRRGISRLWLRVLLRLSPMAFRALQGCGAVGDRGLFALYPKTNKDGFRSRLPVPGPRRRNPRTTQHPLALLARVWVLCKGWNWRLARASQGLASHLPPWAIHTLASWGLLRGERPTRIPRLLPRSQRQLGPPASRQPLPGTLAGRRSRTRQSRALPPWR

[9] = target: T5, Serine/threonine-protein kinase TAO2 (Homo sapiens); conditions: at 10 µM
[10] = target: Insulin-like growth factor 1 receptor (Homo sapiens) (UniProt P08069); conditions: at 1 µM
Insulin-like growth factor 1 receptor (Homo sapiens), sequence (P08069 31-736 limits assumed): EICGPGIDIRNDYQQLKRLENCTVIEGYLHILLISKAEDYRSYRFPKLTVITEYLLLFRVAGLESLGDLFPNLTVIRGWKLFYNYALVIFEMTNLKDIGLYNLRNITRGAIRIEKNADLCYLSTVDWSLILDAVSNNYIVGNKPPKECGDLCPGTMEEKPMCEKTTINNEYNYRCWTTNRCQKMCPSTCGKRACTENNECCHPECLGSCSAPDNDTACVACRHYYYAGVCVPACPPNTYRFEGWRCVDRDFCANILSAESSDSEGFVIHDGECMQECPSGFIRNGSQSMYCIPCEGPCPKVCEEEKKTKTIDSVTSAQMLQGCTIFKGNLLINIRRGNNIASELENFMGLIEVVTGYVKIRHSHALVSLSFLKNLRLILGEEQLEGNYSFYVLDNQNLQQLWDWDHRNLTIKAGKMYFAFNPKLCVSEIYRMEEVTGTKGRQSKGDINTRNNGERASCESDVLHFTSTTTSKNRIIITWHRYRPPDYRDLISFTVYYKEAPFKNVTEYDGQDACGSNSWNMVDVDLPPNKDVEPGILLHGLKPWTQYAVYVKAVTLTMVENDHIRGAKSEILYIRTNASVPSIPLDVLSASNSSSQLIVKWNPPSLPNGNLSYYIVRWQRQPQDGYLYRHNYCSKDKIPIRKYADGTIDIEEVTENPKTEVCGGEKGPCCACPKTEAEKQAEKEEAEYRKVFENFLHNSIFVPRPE
Insulin-like growth factor 1 receptor (Homo sapiens), sequence (P08069 741-1367 limits assumed): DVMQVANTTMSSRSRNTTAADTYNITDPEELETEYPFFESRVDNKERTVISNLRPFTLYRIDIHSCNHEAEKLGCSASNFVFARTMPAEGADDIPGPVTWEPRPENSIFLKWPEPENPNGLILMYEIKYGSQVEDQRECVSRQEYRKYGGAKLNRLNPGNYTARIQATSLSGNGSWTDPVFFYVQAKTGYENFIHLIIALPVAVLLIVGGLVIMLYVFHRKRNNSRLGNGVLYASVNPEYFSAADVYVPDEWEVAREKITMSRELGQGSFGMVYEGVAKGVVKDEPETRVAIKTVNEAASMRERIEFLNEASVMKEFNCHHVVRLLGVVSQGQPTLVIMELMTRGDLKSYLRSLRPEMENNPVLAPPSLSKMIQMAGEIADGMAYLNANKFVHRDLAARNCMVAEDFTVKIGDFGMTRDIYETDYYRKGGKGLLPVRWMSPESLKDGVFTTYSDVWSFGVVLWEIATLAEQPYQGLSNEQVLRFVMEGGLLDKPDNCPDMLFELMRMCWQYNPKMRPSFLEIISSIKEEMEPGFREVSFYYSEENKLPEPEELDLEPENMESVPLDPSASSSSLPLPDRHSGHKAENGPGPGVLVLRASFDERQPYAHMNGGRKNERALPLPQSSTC

[11] = target: Insulin-like growth factor 1 receptor (Homo sapiens) (UniProt P08069); conditions: at 10 µM
[12] = target: T6, Inhibitor of nuclear factor kappa-B kinase subunit alpha (Homo sapiens) (UniProt O15111); conditions: at 1 µM
T6 sequence (whole entry): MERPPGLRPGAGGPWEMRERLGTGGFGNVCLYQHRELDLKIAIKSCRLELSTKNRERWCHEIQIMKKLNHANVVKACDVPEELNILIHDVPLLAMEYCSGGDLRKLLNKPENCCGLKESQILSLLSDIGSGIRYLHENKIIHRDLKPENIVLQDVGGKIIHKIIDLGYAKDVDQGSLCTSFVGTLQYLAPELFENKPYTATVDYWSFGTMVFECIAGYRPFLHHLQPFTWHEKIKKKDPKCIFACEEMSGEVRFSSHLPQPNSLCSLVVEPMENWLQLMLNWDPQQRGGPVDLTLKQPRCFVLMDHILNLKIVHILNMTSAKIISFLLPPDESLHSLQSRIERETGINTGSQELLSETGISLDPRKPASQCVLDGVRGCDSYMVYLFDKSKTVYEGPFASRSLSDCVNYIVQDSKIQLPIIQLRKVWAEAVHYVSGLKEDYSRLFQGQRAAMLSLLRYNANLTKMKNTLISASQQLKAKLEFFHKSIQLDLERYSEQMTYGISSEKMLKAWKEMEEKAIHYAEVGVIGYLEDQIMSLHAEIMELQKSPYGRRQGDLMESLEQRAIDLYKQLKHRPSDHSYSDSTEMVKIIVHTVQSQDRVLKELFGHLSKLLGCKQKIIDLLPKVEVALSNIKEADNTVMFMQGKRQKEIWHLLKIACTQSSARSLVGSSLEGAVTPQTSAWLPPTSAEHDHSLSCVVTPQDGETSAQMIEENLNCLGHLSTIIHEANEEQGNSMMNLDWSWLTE

[13] = target: T6, Inhibitor of nuclear factor kappa-B kinase subunit alpha (Homo sapiens); conditions: at 10 µM
[14] = target: Insulin receptor (Homo sapiens) (UniProt P06213); conditions: at 1 µM
Insulin receptor (Homo sapiens), sequence (P06213 28-758 limits assumed): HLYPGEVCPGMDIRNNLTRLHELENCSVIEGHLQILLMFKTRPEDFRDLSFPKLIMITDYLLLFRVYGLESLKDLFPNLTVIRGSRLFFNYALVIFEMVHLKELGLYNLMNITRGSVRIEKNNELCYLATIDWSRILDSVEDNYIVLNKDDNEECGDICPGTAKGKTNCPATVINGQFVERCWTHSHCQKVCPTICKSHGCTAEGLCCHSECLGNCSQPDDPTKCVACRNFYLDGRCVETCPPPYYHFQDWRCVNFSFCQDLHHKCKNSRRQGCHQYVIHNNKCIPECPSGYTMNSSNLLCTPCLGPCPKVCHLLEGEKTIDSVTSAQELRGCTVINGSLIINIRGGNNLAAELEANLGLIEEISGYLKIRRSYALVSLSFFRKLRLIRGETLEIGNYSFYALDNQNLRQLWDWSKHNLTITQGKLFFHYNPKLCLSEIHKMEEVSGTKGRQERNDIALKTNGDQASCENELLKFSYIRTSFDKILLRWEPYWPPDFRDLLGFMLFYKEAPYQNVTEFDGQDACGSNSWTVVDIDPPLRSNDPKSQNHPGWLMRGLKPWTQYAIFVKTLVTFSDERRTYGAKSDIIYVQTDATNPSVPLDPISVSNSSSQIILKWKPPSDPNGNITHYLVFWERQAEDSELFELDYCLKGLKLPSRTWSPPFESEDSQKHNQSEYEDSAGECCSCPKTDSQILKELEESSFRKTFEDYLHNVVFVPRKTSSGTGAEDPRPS
Insulin receptor (Homo sapiens), sequence (P06213 763-1382 limits assumed): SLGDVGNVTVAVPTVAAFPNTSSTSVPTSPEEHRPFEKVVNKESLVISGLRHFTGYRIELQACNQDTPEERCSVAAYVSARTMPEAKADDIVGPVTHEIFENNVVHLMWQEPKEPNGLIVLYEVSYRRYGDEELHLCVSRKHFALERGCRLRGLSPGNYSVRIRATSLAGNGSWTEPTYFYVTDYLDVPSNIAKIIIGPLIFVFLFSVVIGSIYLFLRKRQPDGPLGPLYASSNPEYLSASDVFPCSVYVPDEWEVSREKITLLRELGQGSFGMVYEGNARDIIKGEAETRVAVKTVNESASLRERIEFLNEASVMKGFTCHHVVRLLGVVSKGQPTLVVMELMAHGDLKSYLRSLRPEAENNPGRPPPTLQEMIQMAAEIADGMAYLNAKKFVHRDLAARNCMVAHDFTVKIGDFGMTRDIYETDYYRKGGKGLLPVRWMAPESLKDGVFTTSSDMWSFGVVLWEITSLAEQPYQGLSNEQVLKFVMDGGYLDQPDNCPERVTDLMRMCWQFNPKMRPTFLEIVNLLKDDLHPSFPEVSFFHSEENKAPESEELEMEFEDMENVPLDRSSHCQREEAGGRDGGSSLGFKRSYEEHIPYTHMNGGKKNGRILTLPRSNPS

[15] = target: Insulin receptor (Homo sapiens) (UniProt P06213); conditions: at 10 µM
[16] = target: Interleukin-1 receptor-associated kinase 1 (Homo sapiens) (UniProt P51617); conditions: at 1 µM
Interleukin-1 receptor-associated kinase 1 (Homo sapiens), sequence (P51617 whole entry, looked up): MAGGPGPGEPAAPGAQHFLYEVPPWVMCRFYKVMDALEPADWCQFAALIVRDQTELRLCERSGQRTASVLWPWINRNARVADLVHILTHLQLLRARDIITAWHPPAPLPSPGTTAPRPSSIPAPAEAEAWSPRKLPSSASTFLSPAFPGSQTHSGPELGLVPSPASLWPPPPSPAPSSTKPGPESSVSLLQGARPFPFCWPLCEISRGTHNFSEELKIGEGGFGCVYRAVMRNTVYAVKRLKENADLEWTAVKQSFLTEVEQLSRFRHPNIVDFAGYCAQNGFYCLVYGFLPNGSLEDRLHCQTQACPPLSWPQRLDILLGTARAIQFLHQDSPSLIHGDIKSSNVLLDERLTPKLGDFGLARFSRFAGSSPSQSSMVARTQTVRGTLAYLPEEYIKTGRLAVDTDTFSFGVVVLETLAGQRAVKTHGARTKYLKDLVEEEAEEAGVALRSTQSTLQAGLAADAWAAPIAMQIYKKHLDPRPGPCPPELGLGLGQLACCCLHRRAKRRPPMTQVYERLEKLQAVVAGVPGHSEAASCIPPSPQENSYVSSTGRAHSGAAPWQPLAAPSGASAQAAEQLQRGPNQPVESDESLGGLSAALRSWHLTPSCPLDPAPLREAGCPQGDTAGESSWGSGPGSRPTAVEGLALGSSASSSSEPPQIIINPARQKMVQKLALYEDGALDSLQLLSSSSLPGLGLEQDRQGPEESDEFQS

[17] = target: Interleukin-1 receptor-associated kinase 1 (Homo sapiens) (UniProt P51617); conditions: at 10 µM
[18] = target: T4, Inhibitor of nuclear factor kappa-B kinase subunit beta (Homo sapiens); conditions: at 1 µM
[19] = target: Insulin receptor (Homo sapiens) (UniProt P06213); conditions: at 1 µM; remark: listed apart in the source
[20] = target: Insulin receptor (Homo sapiens) (UniProt P06213); conditions: at 10 µM; remark: listed apart in the source

Structure (SMILES)	residual activity [1] [%]	residual activity [2] [%]	residual activity [3] [%]	residual activity [4] [%]	residual activity [5] [%]	residual activity [6] [%]	residual activity [7] [%]	residual activity [8] [%]	residual activity [9] [%]	residual activity [10] [%]	residual activity [11] [%]	residual activity [12] [%]	residual activity [13] [%]	residual activity [14] [%]	residual activity [15] [%]	residual activity [16] [%]	residual activity [17] [%]	residual activity [18] [%]	residual activity [19] [%]	residual activity [20] [%]
N/C(=N\[N+](=O)[O-])N/N=C\c1ccc(-c2cccc([N+](=O)[O-])c2)o1	96	93	94	72	98	98	99													
CCn1cnc2c(Nc3cccc(Cl)c3)nc(N[C@@H]3CCCC[C@@H]3N)nc21	82	43	68	45		79	93	81	33	71	44	99	89	70	34	85	64			
CC(C)[C@H](CO)Nc1nc(Nc2cccc(Cl)c2)c2ncn(C(C)C)c2n1	82	32	90	66	95	93		98	49	48	12			34	4	81	23	116	81	33
C[S+]([O-])c1ccc(-c2nc(-c3ccc(F)cc3)c(-c3ccncc3)[nH]2)cc1 (stereo not given)	108	79	124	111	130	77	101	111	79	117	122	113	96	103	98	108	97	104	94	129
